Results reported in PubChem BioAssay.
Values joined by “and” are separate entries in the source; they are usually repeats but may differ in a detail not shown here. Equal entries are not always repeated. Inconclusive results are not listed. Active and inactive are the calls of the source. Unless noted, no cut-off is given here; in the data, nearly all actives have AC50 up to about 30 µM.

Tests used:
[1] = stimulators of nuclear beta-catenin in C2C12, primary screen, imaging, WNT3A-conditioned medium, mouse C2C12, NPC library (AID 1117326; in the data active = nuclear beta-catenin stimulation mostly above about 4.2%, no sharp cut-off; inactive = mostly below about 10%; note: reference of the scale not given here); settings: stronger effect = higher value
[2] = stimulators of insulin release from INS-1E, primary screen, cell-based, 5 mM glucose, NPC library (AID 1117329;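 active = compound raises insulin release from rat beta cells at 5 mM glucose, no numeric limit stated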; note: reference of the scale not given here); settings: rat INS-1E insulin secretion, at 10 µM, stronger effect = higher value
[3] = growth inhibition of GSK3B-pretreated HCT116 cells – cell-based, CellTiter-Glo, 0.2 to 20 µM (AID 1117336;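 active = compounds lowering colon cancer cell viability after pretreatment blocking the GSK3B kinase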); settings: HCT116 viability after GSK3B inhibitor, at 20 µM, stronger effect = higher value
[4] = inhibition of endothelial tube formation, primary screen, imaging, VEGF stimulated, CD31 staining, tube area, NPC library (AID 1117340;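 active = compound that reduces growth-factor-driven endothelial tube area in a mixed cell culture, no cutoff stated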); settings: VEGF-stimulated ADSC/ECFC co-culture, at 10 µM, stronger effect = higher value
[5] = glucagon-like peptide 1 release enhancers, primary assay, NCI-H716 cell line, NPC library (AID 1117341;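 active = compound raises GLP1 secretion from the human gut endocrine cells, with no numeric limit stated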; note: reference of the scale not given here); settings: NCI-H716 cells, at 10 µM, stronger effect = higher value
[6] = HCT116 colon cancer cell growth inhibition, primary screen, CellTiter-Glo luminescence, NPC library (AID 1117342;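 active = compounds that lower survival of HCT116 colon cancer cells in the luminescence readout, no numeric limit stated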); settings: at 20 µM (top of the series)
[7] = CellTiter-Glo luminescent readout of SW480 viability loss, NPC library primary (AID 1117343;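 active = compounds that lower viability of the colon cancer cells in the luminescence readout, with no numeric limit stated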); settings: CellTiter-Glo luminescence; at 20 µM (top of the series) unless noted
[8] = decreased DLD-1 cellular survival, CellTiter-Glo luminescent readout, NPC compound collection, primary HTS (AID 1117346;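 active = compounds that lower survival of DLD-1 colon cancer cells in the luminescence readout, no cutoff given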); settings: DLD-1 viability, CellTiter-Glo luminescence; at 20 µM (top of the series)
[9] = growth inhibition of DIPG glioma cells, dose response, cell-based, SU-DIPG-IV, MIPE4.0, CellTiter-Glo, qHTS (AID 1347063); settings: SU-DIPG-IV viability, CellTiter-Glo ATP luminescence;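 note: compound exposure lasted 48 hours before the viability readout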
[10] = SU-DIPG-VI glioma cell viability, MIPE4.0 library, CellTiter-Glo luminescence, qHTS (AID 1347066); settings: CellTiter-Glo ATP luminescence;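 note: cells exposed to compound for 48 hours before readout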
[11] = JHH-DIPG-1 glioma cell viability, MIPE5.0 library, CellTiter-Glo luminescence, qHTS (AID 1347067; cut-off not given, nearly all actives have AC50 up to about 26 µM;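 note: cells exposed to compound for 48 hours before readout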); settings: JHH-DIPG-1 glioma viability, CellTiter-Glo ATP luminescence
[12] = SU-DIPG-XXV glioma cell viability, MIPE5.0 library, qHTS (AID 1347068; cut-off not given, nearly all actives have IC50 up to about 30 µM;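 for IC50: cells exposed to compound for 48 hours before viability readout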)
[13] = sensitizers of A549 cells to miR-34 induction, primary screen, imaging, A549 dox-inducible miR-34, nuclei and caspase counts (AID 1347080;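 active = compounds whose cell count with miR-34 switched on is under 0.7 times the count with it off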); settings: A549 miR-34 inducible, Hoechst nuclei count, 48 h
[14] = survival rescue of mitochondrial mutant cells in low glucose, primary screen, MELAS cybrids, Rieske KO mouse fibroblasts, CellTiter-Glo (AID 1508586;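 active = mean z-score across replicates of 1.96 or higher in either the MELAS or the Rieske mutant cell line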;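 note: z relative to plate mean and SD of compound and empty wells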)
[15] = viability rescue of complex I mutant cybrids, primary screen, cell-based, galactose medium, ATP luminescence (AID 1645843;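 active = z-score of at least 1.8 in each of two replicates, scored against plate mean and spread of sample wells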;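 note: positive z means more ATP and so rescue of galactose-driven cybrid death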); settings: complex I mutant cybrid cells, 72 h, stronger effect = higher value
[16] = liver-stage malaria parasite growth inhibition, primary screen, cell-based, HepG2, luciferase luminescence, HepG2 viability (AID 624349; in the data active = parasite load remaining mostly below about 12%, no sharp cut-off; inactive = mostly above about 10%;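 note: 100% = mean of DMSO negative control wells on the same plate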); settings: P. berghei liver stage in HepG2, luciferase luminescence, concentration not given here; parasite load remaining: stronger effect = lower value; viability: measured here: HepG2 viability without parasites
[17] = growth inhibition of DIPG glioma cells, dose response, cell-based, JHH-DIPG-1, MIPE4.0, CellTiter-Glo, qHTS (AID 1347062; cut-off not given, nearly all actives have AC50 up to about 27 µM;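 for AC50: cells exposed to compound for two days before readout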); settings: JHH-DIPG-1 viability, CellTiter-Glo ATP luminescence
[18] = viability loss in pontine glioma line – cell-based, SU-DIPG-XXV, MIPE5.0, CellTiter-Glo, qHTS, dose response (AID 1347065; cut-off not given, nearly all actives have AC50 up to about 26 µM;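 note: cells exposed to compound for 48 hours before ATP readout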); settings: CellTiter-Glo ATP luminescence
[19] = phospholipid biosynthesis inhibitors in animal cells, primary screen, cell-based, LOPAC library, screen 4 (AID 1347384; call rule not given here); settings: phospholipid biosynthesis inhibition screen, at 10 µM
[20] = stronger effect = lower value, cell number ratio, induced over uninduced
[21] = measured here: relative caspase fold change +Dox/-Dox
[22] = measured here: total cells with miR-34 induction, stronger effect = lower value
[23] = measured here: total cells without miR-34 induction
[24] = MELAS cybrid survival, CellTiter-Glo 48 h, stronger effect = higher value
[25] = Rieske KO mouse fibroblast survival, CellTiter-Glo 72 h

CCCCc1oc2ccc(NS(C)(=O)=O)cc2c1C(=O)c1ccc(OCCCN(CCCC)CCCC)cc1
0.545 and 1.08: fold change [13, 21]
active: viability decrease [3] 99.1% | tube area decrease [4] 109% | inhibition of viability [6] 99.3% | viability decrease (inhibition) [7] 102% | viability decrease (inhibition) [8] 101% | AC50 [9] 7.43 µM | AC50 [10] 13.2 µM | AC50 [11] 10.5 µM | IC50 [12] 10.5 µM
1290 and 3970: cell count [13, 23]
2%: nuclear beta-catenin stimulation ([1]; stimulation, at 2 µM)
inactive: nuclear beta-catenin stimulation ([1]; at 10 µM) -3.1% | insulin secretion stimulation [2] 2.1% | GLP1 secretion stimulation [5] -5.9% | fold change [13, 20] 1.3 and 0.866 | z-score [15] -2.66
1.98 and -1.01: z-score [14, 25]
-1.62 and -0.663 (inactive): z-score [14, 24]
1680 and 3440: cell count [13, 22]

O=P(O)(O)C(O)(Cn1ccnc1)P(=O)(O)O
1.6: fold change [13, 21]
9230: cell count [13, 22]
1%: nuclear beta-catenin stimulation ([1]; stimulation, at 2 µM)
inactive: parasite load remaining [16] 30.2% | nuclear beta-catenin stimulation ([1]; at 10 µM) 0.4% | insulin secretion stimulation [2] 0.2% | viability decrease [3] -1.1% | tube area decrease [4] 8.6% | GLP1 secretion stimulation [5] -0.1% | inhibition of viability [6] 16.4% | viability decrease (inhibition) [7] 32.9% | viability decrease (inhibition) [8] 17.2% | outcome [17] | outcome [18] | outcome [10] | outcome [11] | outcome [12] | fold change [13, 20] 0.851 | z-score [14, 24] -0.129 and 0.228 | z-score [15] 0.405
-0.459 and -1.13: z-score [14, 25]
130%: viability [16]
10900: cell count [13, 23]

CCOC(=O)c1c(C)n(C)c2ccc(O)cc12
8760: cell count [13, 23]
inactive: nuclear beta-catenin stimulation ([1]; at 10 µM) 0.7% | insulin secretion stimulation [2] 0.5% | viability decrease [3] -5.75% | tube area decrease [4] -15.4% | GLP1 secretion stimulation [5] 3.6% | inhibition of viability [6] 0% | viability decrease (inhibition) [7] 7% | viability decrease (inhibition) [8] -0.8% | outcome [17] | outcome [9] | outcome [10] | outcome [12] | fold change [13, 20] 0.886 | z-score [14, 24] -0.277
0.616: z-score [14, 25]
7760: cell count [13, 22]
0.841: fold change [13, 21]
2.1%: nuclear beta-catenin stimulation ([1]; stimulation, at 2 µM)

CC(=O)N[C@H]1[C@H]([C@H](O)[C@H](O)CO)OC(C(=O)O)=C[C@@H]1N=C(N)N
0.5%: nuclear beta-catenin stimulation ([1]; stimulation, at 2 µM)
inactive: nuclear beta-catenin stimulation ([1]; at 10 µM) 0.9% | insulin secretion stimulation [2] -2.6% | viability decrease [3] -14.4% | tube area decrease [4] 7.8% | GLP1 secretion stimulation [5] -2.9% | inhibition of viability [6] -2.4% | viability decrease (inhibition) [7] 19.9% | viability decrease (inhibition) [8] 2.95% | outcome [17] | outcome [9] | outcome [10]

CC(C)C[C@H](NC(=O)[C@H](CCc1ccccc1)NC(=O)CN1CCOCC1)C(=O)N[C@@H](Cc1ccccc1)C(=O)N[C@@H](CC(C)C)C(=O)[C@@]1(C)CO1
active: nuclear beta-catenin stimulation ([1]; at 10 µM) 106% | viability decrease [3] 117% | tube area decrease [4] 110% | inhibition of viability [6] 124% | viability decrease (inhibition) [7] 150% | viability decrease (inhibition) [8] 101% | AC50 [17] 0.0187 µM | AC50 [9] 0.0235 µM | AC50 [18] 0.00525 µM | AC50 [10] 0.0935 µM | AC50 [11] 0.0105 µM | IC50 [12] 0.0934 µM
inactive: insulin secretion stimulation [2] 6.05% | GLP1 secretion stimulation [5] 5.2%
129%: nuclear beta-catenin stimulation ([1]; stimulation, at 2 µM)

COC(c1ccccc1)(c1ccccc1)[C@H](Oc1nc(C)cc(C)n1)C(=O)O
0%: nuclear beta-catenin stimulation ([1]; stimulation, at 2 µM)
inactive: nuclear beta-catenin stimulation ([1]; at 10 µM) -1.5% | insulin secretion stimulation [2] 4.3% | viability decrease [3] -12.3% | tube area decrease [4] 10.8% | GLP1 secretion stimulation [5] -5.9% | inhibition of viability [6] 6.7% | viability decrease (inhibition) [7] 9.7% | viability decrease (inhibition) [8] -0.4% | outcome [17] | outcome [9] | outcome [18] | outcome [10] | outcome [11] | outcome [12]

NC(=O)c1ncn([C@@H]2O[C@H](CO)[C@@H](O)[C@H]2O)c1N
inactive: nuclear beta-catenin stimulation ([1]; at 10 µM) 1.3% | insulin secretion stimulation [2] -2.3% | viability decrease [3] -16.2% | tube area decrease [4] -6.4% | GLP1 secretion stimulation [5] 1.9% | inhibition of viability [6] -20.6% | viability decrease (inhibition) [7] -88.2% | viability decrease (inhibition) [8] -22.4% | outcome [17] | outcome [18] | outcome [10] | outcome [11] | outcome [12]
1.8%: nuclear beta-catenin stimulation ([1]; stimulation, at 2 µM)

Clc1ccc(C(Cn2ccnc2)OCc2c(Cl)cccc2Cl)c(Cl)c1 (stereo not drawn)
-1.1%: nuclear beta-catenin stimulation ([1]; stimulation, at 2 µM)
46.9% and 87.2%: viability [16]
inactive: parasite load remaining [16] 26.3% and 91.5% | nuclear beta-catenin stimulation ([1]; at 10 µM) 1.3% | insulin secretion stimulation [2] 3.1%
active: viability decrease [3] 110% | tube area decrease [4] 107% | GLP1 secretion stimulation [5] 35.3% | inhibition of viability [6] 113% | viability decrease (inhibition) [7] 132% | viability decrease (inhibition) [8] 101% | AC50 [18] 23.5 µM

COCCCN1CCC(NC(=O)c2cc(Cl)c(N)c3c2OCC3)CC1
8080 and 7810: cell count [13, 22]
active: AC50 [10] 23.5 µM
-0.104 and -0.205: z-score [14, 25]
8300 and 5970: cell count [13, 23]
-2%: nuclear beta-catenin stimulation ([1]; stimulation, at 2 µM)
inactive: nuclear beta-catenin stimulation ([1]; at 10 µM) 0.7% | insulin secretion stimulation [2] 1% | viability decrease [3] -4.2% | tube area decrease [4] -8% | GLP1 secretion stimulation [5] 1.9% | inhibition of viability [6] 3.4% | viability decrease (inhibition) [7] -13.9% | viability decrease (inhibition) [8] -4.2% | outcome [17] | outcome [11] | outcome [12] | fold change [13, 20] 0.972 and 1.31 | z-score [14, 24] -0.321 and -0.32
0.687 and 0.593: fold change [13, 21]

CC(C)(C)C(=O)Oc1ccc(S(=O)(=O)Nc2ccccc2C(=O)NCC(=O)O)cc1
1.7%: nuclear beta-catenin stimulation ([1]; stimulation, at 2 µM)
active: viability decrease [3] 66% | viability decrease (inhibition) [7] 70%
9900: cell count [13, 23]
inactive: nuclear beta-catenin stimulation ([1]; at 10 µM) 0.7% | insulin secretion stimulation [2] 0% | tube area decrease [4] -2.9% | GLP1 secretion stimulation [5] 0.3% | inhibition of viability [6] 24.1% | viability decrease (inhibition) [8] 3.4% | outcome [17] | outcome [12] | fold change [13, 20] 1.07 | outcome [19] | z-score [15] 0.85
10600: cell count [13, 22]
1.11: fold change [13, 21]

CC=CC1=C(C(=O)O)N2C(=O)[C@@H](NC(=O)[C@H](N)c3ccc(O)cc3)[C@H]2SC1
2.9%: nuclear beta-catenin stimulation ([1]; stimulation, at 2 µM)
inactive: nuclear beta-catenin stimulation ([1]; at 10 µM) 1% | insulin secretion stimulation [2] -0.3% | viability decrease [3] 4.9% | tube area decrease [4] -8.9% | GLP1 secretion stimulation [5] -4% | inhibition of viability [6] 41.6% | viability decrease (inhibition) [7] 45.4% | viability decrease (inhibition) [8] 33.9% | outcome [17] | outcome [9] | outcome [10]
